{"source": "the supplement of paper PMC4962491", "note": "± gives the standard deviation of the averaged measurements. In all, about 1,600 compounds were measured (“mitochondrial oxygen consumption rate normalised to cell number, Z score over the library”: median about 0.065, lowest 2% from about -2.2 on). Shown is part of a subset that was picked to be rich in the lowest values."}
{"system": "FaDu", "assay": "mitochondrial oxygen consumption rate normalised to cell number, Z score over the library; higher = higher oxygen consumption (negative = OCR reduction)", "conditions": "treatment time 24 h; assay medium: 5 mM galactose, 5 mM pyruvate, 4 mM glutamine; 10 µM", "procedure": "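Primary screen: FaDu cells were incubated 24 h with Pharmakon 1600 / TDI oncology set compounds at 2 or 10 uM. Mitochondrial-specific OCR (basal minus 2 uM antimycin A) was measured on a Seahorse XF96 in assay medium with 5 mM galactose, 5 mM pyruvate and 4 mM glutamine, then corrected for Hoechst cell number and expressed as a Z score […]. Compounds that cut cell number by >66% were excluded. Two repeats.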"}
{"smiles": "CC(C)NCC(O)COc1cccc2ccccc12", "note": "(racemic)", "mitochondrial oxygen consumption rate normalised": "-0.291 ± 0.42"}
{"smiles": "CC[n+]1c(-c2ccccc2)c2cc(N)ccc2c2ccc(N)cc21", "mitochondrial oxygen consumption rate normalised": "-2.32 ± 0.27"}
{"smiles": "CS(=O)(=O)Nc1ccc([N+](=O)[O-])cc1Oc1ccccc1", "mitochondrial oxygen consumption rate normalised": "0.196 ± 0.72"}
{"smiles": "COc1cc(NS(C)(=O)=O)ccc1Nc1c2ccccc2nc2ccccc12", "mitochondrial oxygen consumption rate normalised": "-2.77 ± 0.43"}
{"smiles": "CC(=O)Oc1c(C)c(C)c2c(c1C)CCC(C)(CCCC(C)CCCC(C)CCCC(C)C)O2", "note": "(stereo not drawn) [alpha-TOCHOPHERYL ACETATE]", "mitochondrial oxygen consumption rate normalised": "-0.281 ± 0.21"}
{"smiles": "O=C1c2ccccc2C(=O)C1c1ccc(Cl)cc1", "mitochondrial oxygen consumption rate normalised": "0.0788 ± 0.46"}
{"smiles": "CC(O)C(=O)[O-].[Na+]", "note": "(configuration not stated)", "mitochondrial oxygen consumption rate normalised": "1.11 ± 0.92"}
{"smiles": "CC(=O)Nc1ccc(S(=O)(=O)Nc2ccc([N+](=O)[O-])cc2)cc1", "mitochondrial oxygen consumption rate normalised": "1.45 ± 0.4"}
{"smiles": "NCCCS(=O)(=O)O", "mitochondrial oxygen consumption rate normalised": "-0.855 ± 0.32"}
{"smiles": "C#CCC(Cc1cnc2nc(N)nc(N)c2n1)c1ccc(C(=O)N[C@@H](CCC(=O)O)C(=O)O)cc1", "note": "(some centres not stated) [Pralatrexate]", "mitochondrial oxygen consumption rate normalised": "0.0598 ± 0.75"}
{"smiles": "Nc1ccc(S(=O)(=O)O)cc1.Nc1ccc(S(=O)(=O)O)cc1.[Zn]", "mitochondrial oxygen consumption rate normalised": "1.04 ± 0.43"}
{"smiles": "C[C@@H]1O[C@@H](OC[C@H]2O[C@@H](Oc3c(-c4ccc(OCCO)c(OCCO)c4)oc4cc(OCCO)cc(O)c4c3=O)[C@H](O)[C@@H](O)[C@@H]2O)[C@H](O)[C@H](O)[C@H]1O", "mitochondrial oxygen consumption rate normalised": "-0.575 ± 0.55"}
{"smiles": "CC(C)CCC[C@@H](C)[C@H]1CC[C@H]2[C@@H]3CC=C4C[C@@H](O)CC[C@]4(C)[C@H]3CC[C@]12C", "mitochondrial oxygen consumption rate normalised": "-0.87 ± 0.089"}
{"smiles": "O=C(c1cccnc1)N1CCOCC1", "mitochondrial oxygen consumption rate normalised": "-0.217 ± 0.94"}
{"smiles": "COc1cc(NS(=O)(=O)c2ccc(N)cc2)ncn1", "mitochondrial oxygen consumption rate normalised": "0.47 ± 0.61"}
{"smiles": "NCC(O)CC(=O)O", "note": "(configuration not stated)", "mitochondrial oxygen consumption rate normalised": "-0.332 ± 0.83"}
{"smiles": "CN1C(=O)CC(C)(c2ccccc2)C1=O", "note": "(configuration not stated)", "mitochondrial oxygen consumption rate normalised": "-0.314 ± 0.74"}
{"smiles": "CCCCCCCCCc1ccc(OCCOCCOCCOCCOCCOCCOCCOCCOCCO)cc1", "mitochondrial oxygen consumption rate normalised": "-3.66 ± 0.45"}
{"smiles": "CCCCOc1ccc(OCCCN2CCOCC2)cc1", "mitochondrial oxygen consumption rate normalised": "-0.434 ± 0.23"}
{"smiles": "CCCCOc1ccc(CC(=O)NO)cc1", "mitochondrial oxygen consumption rate normalised": "-0.625 ± 0.84"}
{"smiles": "CC(=O)Oc1ccccc1C(=O)O", "mitochondrial oxygen consumption rate normalised": "0.27 ± 0.45"}
{"smiles": "CC(=O)Nc1ncc([N+](=O)[O-])s1", "mitochondrial oxygen consumption rate normalised": "0.857 ± 0.27"}
{"smiles": "CC(=O)Oc1ccccc1C(=O)Nc1ncc([N+](=O)[O-])s1", "mitochondrial oxygen consumption rate normalised": "-2.45 ± 0.1"}
{"smiles": "CN(C)[C@@H]1C(O)=C(C(N)=O)C(=O)[C@@]2(O)C(O)=C3C(=O)c4c(O)cccc4[C@@](C)(O)[C@H]3[C@H](O)[C@@H]12", "mitochondrial oxygen consumption rate normalised": "0.305 ± 0.067"}
{"smiles": "Cn1c(=O)c2[nH]c(Br)nc2n(C)c1=O", "mitochondrial oxygen consumption rate normalised": "0.142 ± 0.29"}
{"smiles": "O=C(CCBr)N1CCN(C(=O)CCBr)CC1", "note": "[Pipobroman]", "mitochondrial oxygen consumption rate normalised": "-0.527 ± 1.4"}
{"smiles": "O=C(CCBr)N1CCN(C(=O)CCBr)CC1", "mitochondrial oxygen consumption rate normalised": "1.32 ± 1.1"}
{"smiles": "CCC1(C)OC(=O)N(C)C1=O", "note": "(configuration not stated)", "mitochondrial oxygen consumption rate normalised": "0.0479 ± 0.05"}
{"smiles": "CN1C(C(=O)Nc2ccccn2)=C(O)c2sc(Cl)cc2S1(=O)=O", "mitochondrial oxygen consumption rate normalised": "-0.183 ± 0.66"}
{"smiles": "Oc1ccc(Cl)c2cccnc12", "mitochondrial oxygen consumption rate normalised": "0.469 ± 0.61"}
{"smiles": "Oc1c(I)cc(I)c2cccnc12", "mitochondrial oxygen consumption rate normalised": "0.968 ± 0.98"}
{"smiles": "O=[N+]([O-])c1ccc(O)c2ncccc12", "mitochondrial oxygen consumption rate normalised": "-2.21 ± 0.14"}
